# Bioassay records as filed in PubChem BioAssay.
# HCV inh: HCV inhibition | Huh7.5.1 HCVcc-Cre infection, luciferase reporter, 44 h | Potency, µM (doses to about 41.8 µM), for the others: at the top dose activity change, negative = inhibition, usual class: inhibitors | 340,000 tested, 3.4% active | AID 651820; note: potency is the fitted concentration of half-maximal effect; % is set by controls: 0 for no effect and ±100 for the full control effect
#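 Reporter virus HCVcc-Cre (~0.5 moi) infects cells exposed to compound; seeding density 1,000 cells/well with 4 h settling beforehand. Luminescence, 15 sec read, taken 44 h post-infection following a 15 min RT substrate incubation.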
# Pf growth 96h: inhibits malaria parasite growth, 96 h. 320,000 tested, 6.9% active. AID 504834. Potency, µM (series often up to 28.7 µM), for the others: top-dose activity change, negative = inhibition, usual class: inhibitors. P. falciparum luciferase reporter growth, 96 h; note: potency is the fitted concentration of half-maximal effect; % is set by controls: 0 for no effect and ±100 for the full control effect
#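 Erythrocytes infected with luciferase-expressing P. falciparum were dispensed at 2% hematocrit and 0.05% parasitemia (final), then incubated with compounds 96 hours at 37 C in 5% CO2. Luminescence after detection reagent addition reported growth.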
# Pf growth 48h: P. falciparum growth inhibition at 48 hours (one generation). AID 504832. Potency, µM (doses to about 28.7 µM), for the others: at the top dose activity change, negative = inhibition, hits mostly inhibitors. 310,000 tested, 5.9% active. P. falciparum luciferase growth in erythrocytes, 48 h; note: potency is the fitted concentration of half-maximal effect; % is set by controls: 0 for no effect and ±100 for the full control effect
#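 First compound was added to culture medium, then infected red cells at 0.1% parasitemia and 2% hematocrit (final). After incubation at 37 C under 5% CO2, luciferase detection reagent was dispensed and light output recorded.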
# HCMV inh: human cytomegalovirus inhibition. HFF cells, HCMV-luciferase reporter, 72 h; stronger effect = lower value. activity change, negative = inhibition, % at 57.5 µM. 410,000 tested, 4.5% active; in the data active = activity change below about -60%; inconclusive = no clear call, values can overlap the other calls; inactive = above about -39%; note: % is set by controls: 0 for no effect and ±100 for the full control effect
#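 Two compound doses tested in HFFs infected with HCMV-luciferase, MOI 1 PFU/cell, 72 h at 37C. Lysate luminescence read with OneGlo; data normalized against buffer-only and 10uM Salinomycin inhibitor controls.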
# SARS PLP yeast: blocks SARS-CoV papain-like protease in a yeast assay; AID 485353; 330,000 tested, 0.19% active; Potency, µM (highest dose often 32.9 µM), for inactives: at the highest dose activity, positive = growth rescue, most hits filed as activators; S. cerevisiae expressing SARS-CoV PLpro, growth rescue; calls by dose curve; note: potency is the fitted concentration of half-maximal effect; 0% is about no effect; nearly all actives have a fitted effect of over 55% in size
# Sm TGR inh: S. mansoni TGR enzyme inhibition. AID 485364. Potency, µM (titrated, usually from 114 µM), for inactives: at the highest dose activity change, negative = inhibition, actives largely listed as inhibitors. purified TGR, DTNB reduction, TNB absorbance 405 nm. 360,000 tested, 3% active; note: potency is the fitted concentration of half-maximal effect; % is set by controls: 0 for no effect and ±100 for the full control effect; nearly all actives have a fitted effect of over 60% in size
#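 TGR 20 nM + NADPH 100 uM (dispensed conc.), cpd preinc 15 min RT; start with NADPH (500 uM addition) then DTNB (15 mM addition). Kinetic TNB absorbance, 405 nm filter. Four-parameter Hill fit across titration.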
# Active calls of the source: *; ? = inconclusive; nt = no result given; [ ] = another dose, or the depositor's remark. Most compounds without a hit are left out; they make up all but 15% or so of the library. Unless noted, calls come from the whole dose curve; as a rule, active = well fitted curve in the direction sought with a large enough effect; inconclusive = small, poorly fitted or top-dose-only effect, or another doubt; inactive = no such curve, though single readings can be large; an effect the other way counts as inactive or inconclusive.
SMILES,HCV inh,Pf growth 96h,Pf growth 48h,HCMV inh,SARS PLP yeast,Sm TGR inh
S=C(NCc1ccco1)Nc1cccc(Cl)c1Cl,-23%,14%,10%,-19,7%,7.9µM*
COC(=O)c1ccc(Nc2nccc3[nH]c(-c4cccc(C(F)(F)F)c4)cc23)cc1,nt,nt,nt,4,nt,nt
COc1cccc(CNc2nc(NCc3ccccc3)nc3ccsc23)c1,nt,nt,nt,-102*,nt,nt
COc1ccc(N(C)S(=O)(=O)c2ccc3c(c2)NC(=O)CO3)c(OC)c1,-12%,-23%,16%,6,2%,-15%
COc1ccc(/C=C2\SC(N3CCc4ccccc4C3)=NC2=O)cc1OC,8%,0%,8%,16,-44%,3%
CSc1ccc(Cl)c(C(=O)Nc2cc(S(=O)(=O)N3CCOCC3)ccc2N2CCOCC2)c1,-10%,nt,nt,58,1%,nt
CCCNC(=O)N1CCN(S(=O)(=O)c2ccc3c(ccn3C)c2)CC1,nt,nt,nt,-9,nt,1%
COc1ccc(-c2cc(C(=O)N3CCCc4ccccc43)no2)cc1,-1%,71%,-15%,21,-25%,5%
Cc1ccccc1OCC(=O)N(Cc1ccc(N(C)C)cc1)CC1CCCO1 (centres undefined),nt,nt,nt,-63*,nt,0%
O=C(C1CCN(C2CCN(Cc3ccsc3)CC2)CC1)N1CCOCC1,?,?,-4%,4,2%,6%
COc1ccc([N+](=O)[O-])cc1NC(=O)c1cn(-c2ccc(C)c(C)c2)c(=O)c2ccccc12,31%,12µM*,-8%,-30,13%,-8%
O=C(NC(=C(Cl)Cl)S(=O)(=O)c1ccc(Cl)cc1)c1ccccc1,?,9%,-9%,?,2%,3.5µM*
C=C[C@]1(C)C=C2C(=O)[C@@]3(O)OC(=O)[C@@]4(CCCC(C)(C)[C@H]34)[C@@]2(O)CC1,nt,nt,nt,-101*,nt,nt
N#C/C(=C/c1ccc(-c2ccc(Br)cc2)o1)C(=O)NC1CCCCC1,14µM*,?,12%,?,-14%,-4%
Cc1[nH]c(=O)[nH]c(=O)c1S(=O)(=O)N1CCC(C(=O)N2CCN(c3cccc(C(F)(F)F)c3)CC2)CC1,?,18%,10µM*,?,-2%,2%
COCCN(CC1CCCN(C2Cc3ccccc3C2)C1)C(=O)CCC(F)(F)F (centres undefined),-11%,0.41µM*,5%,125,-7%,?
COc1ccc(CCNC(=O)CCc2c(C)nc3c(c(C)nn3-c3ccc(C)c(C)c3)c2C)cc1OC,nt,nt,nt,16,nt,7%
CCn1c(=O)cc(OCC(=O)NCCCN2CC(C)CC(C)C2)c2ccccc21 (centres undefined),-26%,-5%,-29%,350,0%,-1%
CC(Nc1ccc(Cl)cc1)c1cc(Cl)ccc1O (centres undefined),3%,13%,9.3µM*,3,-61%,-18%
CCCCOc1ccccc1C(=O)N(Cc1sccc1C)C1CCS(=O)(=O)C1 (centres undefined),nt,nt,nt,-31,nt,8%
COc1cc(/C=C/C(=O)OCC(=O)Nc2c(C)n(C)n(-c3ccccc3)c2=O)cc(OC)c1OC,8%,10µM*,?,-34,9%,-10%
COc1ccc(Cl)cc1NC(=O)CN(C)C(=O)c1n[nH]c2ccccc12,?,19%,-5%,-8,-4%,7%
COC(=O)c1ccccc1NCc1cc(=O)oc2cc(O)c(O)cc12,-20%,13%,13%,0,4%,-22%
O=[N+]([O-])c1ccccc1S(=O)(=O)N/C(=N/S(=O)(=O)c1ccccc1)c1ccccc1,-1%,nt,nt,5,11%,nt
CCN(CC)C(=O)Cn1cc(C(=O)C(=O)N2CCN(c3ccc(OC)cc3)CC2)c2ccccc21,-18%,57%,-9%,23,1%,4%
SMILES,HCV inh,Pf growth 96h,Pf growth 48h,HCMV inh,SARS PLP yeast,Sm TGR inh
Cc1ccc(N2CC(NC(=O)c3ccc(S(=O)(=O)N4CCCC4)cc3)CC2=O)cc1C (centres undefined),nt,nt,nt,-29,nt,7%
CCN(CC)CCN(Cc1cc2ccc(C)cc2[nH]c1=O)C(=S)Nc1ccccc1C(=O)OC,?,47%,13µM*,-21,1%,0%
O=C(CSCc1ccc(Cl)cc1)N/N=C/c1ccccc1,1%,nt,-2%,-21,0%,3%
Cc1c(Cl)cccc1NC(=O)c1ccc(NC(=O)N2CCSc3ncccc32)cc1,nt,nt,nt,0,nt,3%
O=S(=O)(c1ccc(Cl)cc1)N1CCN=C1SCc1cccnc1,17%,25%,?,-75*,0%,-5%
CCC(C(=O)OC)n1cnc2scc(-c3ccc(C)c(C)c3)c2c1=O (centres undefined),?,0%,13µM*,-22,-23%,12%
CCc1nc(SCC(=O)c2ccccc2)c2c(=O)n(C)c(=O)n(C)c2n1,13µM*,?,59%,0,2%,-11%
COC(=O)[C@H](CC(C)C)N(Cc1ccccc1)S(=O)(=O)N(Cc1ccc(OC)cc1)[C@@H](CC(C)C)C(=O)OC,-8%[8.37 µM],nt,nt,-66*,-5%,nt
Cc1ccc(N2C(=O)[C@@H]3C(c4ccc(F)cc4)=NO[C@@H]3C2=O)cc1,19%,57%,46%,-35,-6%,-8%
CC1CCCN(Cc2c(O)ccc3c(=O)c(-c4ccc(Cl)cc4)coc23)C1 (centres undefined),-11%,-10%,1µM*,?,2%,-2%
O=C(Nc1ccc(Br)cc1)N1CCCCC1,-8%,15%,47%,-6,-5%,0%
O=C(c1ccc(CS(=O)Cc2ccccc2Cl)o1)N1CCN(c2ccccn2)CC1 (centres undefined),-19%,-11%,-28%,-13,-2%,?
COC(=O)Cc1ccc(OC(=O)c2cccc(S(=O)(=O)N3CCN(C)CC3)c2)cc1,-5%,18%,-8%,9,3%,5%
CC(C)CNC(=O)C1C(=O)Nc2ccccc2C(=O)N1C(C)(C)C (centres undefined),nt,nt,nt,18,nt,nt
COc1ccccc1NC(=O)CN1CCCN(S(=O)(=O)c2ccc(Br)cc2)CC1,nt,nt,nt,-6,nt,2%
CCCCn1c(=N)n(CC(=O)c2ccc(Br)s2)c2ccccc21,?,12µM*,10µM*,0,0%,-5%
O=C(O)C1=C[C@H](c2ccc(C(F)(F)F)cc2)C[C@H](OCc2ccc(CO)cc2)O1,3%,0%,3%,0,-1%,50µM*
CN(C(=O)/C=C/c1ccc(F)cc1)C1CCCCC1,-13%,nt,nt,36,nt,nt
Cc1ccc(C(=O)OCC(=O)NCCN2C(=O)CSC2=O)cc1[N+](=O)[O-],4%,nt,nt,-3,0%,nt
CCCCN(C)C(=O)C1CCCN(S(=O)(=O)c2ccc3c(c2)CC(C)N3C(=O)C2CC2)C1 (centres undefined),-24%,13µM*,?,-40,-3%,7%
